The record followed here is PubChem BioAssay AID463195 (Sanford-Burnham Center for Chemical Genomics, 2010).

About 4,600 (1.4%) of roughly 330,000 compounds were called active. The sample holds actives, similar compounds and a random draw of the others, so the mix is not that of the screen.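 The calls were made as follows: active = inhibition of 40% or more at the single tested concentration; inactive = the rest.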

A short description of the test: growth inhibitors of isogenic TIM10 control yeast, primary screen, counter-screen for tim10-1 yeast inhibitor project, luminescence, uHTS (AID 463195).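 Also: wild-type TIM10 isogenic control strain grown at permissive 25 °C; 0% = DMSO yeast wells and 100% = minimal medium wells without yeast.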 The conditions noted are these: S. cerevisiae TIM10 strain growth, BacTiter-Glo luminescence, 24 h; at 10 µM; hits give high values. Background: The purpose of a counterscreen is to sort out artefacts and off-target activity.
The term inhibition denotes the relative decrease from the control value, in per cent. For `Cc1csc(=O)n1CC(=O)Nc1ccc(S(C)(=O)=O)cc1`, the inhibition is -3.37% (inactive).
For the compound `Cc1cc(NCc2ccco2)n2c(nc3ccccc32)c1C#N`, the inhibition was -0.142% (inactive).
In the case of `Cc1cccc(/C=N/NC(=O)CNc2cccc3ccccc23)n1` it was 8.82% (inactive).
For the compound `CCOC(=O)C1=C(C)NC(=O)N(C(C)=O)C1c1ccc(Cl)cc1` (stereo unspecified), the inhibition was 29.2% (inactive).
With `Cc1cc(N/N=C\c2ccc(Br)cc2)nc(-n2nc(C)cc2C)n1` the figure was 28.7% (inactive); with `Nc1cccc(-c2cc(-c3ccccc3)nc(-c3cccc(N)c3)n2)c1`, 44.2% (active); with `CCOC(=O)CCCNC(=O)COC(=O)c1cc(Br)c(Br)s1`, 10.3% (inactive).
In the case of `Cc1ccc(F)cc1NC(=O)N1CCCN(c2ccc(C(F)(F)F)cn2)CC1` it was 21.2% (inactive); in that of `COc1ccc(CN2C(CC(=O)Nc3cccnc3)c3ccc(C(F)(F)F)cc3S2(=O)=O)cc1` (stereo unspecified), -7.66% (inactive).
As to `Fc1ccc(Cn2nnnc2C(c2cccs2)N2CCCCCC2)cc1` (stereo unspecified), the inhibition was 23.6% (inactive).
As for `CC(=O)Cc1nsc(NC(=O)c2ccc(COc3ccc(C)cc3)o2)n1`, the inhibition was 20.8% (inactive).
For the compound `CC1CCCCC1NC(=O)/C(C#N)=C/C=C/c1ccccc1[N+](=O)[O-]` (stereo unspecified), the inhibition is 47.3% (active).
With `COC(=O)c1onc(-c2c(OC)cc(OC)cc2OC)c1C(=O)OC` the figure was 6.8% (inactive); with `Cc1ccc(Nc2nc(-c3ccc(O)cc3O)cs2)nc1`, 11.7% (inactive); with `O=C(OCC(=O)c1cccs1)c1ccc([N+](=O)[O-])o1`, 14.1% (inactive).
With `Cc1cc[n+](-c2[nH]c(=O)sc2/C=N/NC(=O)c2ccccc2[O-])cc1C` the figure was 2.83% (inactive); with `O=C1c2ccccc2C(=O)N1CC1c2ccccc2CCN1S(=O)(=O)c1ccccc1` (stereo unspecified), 40.3% (active); with `Cc1ccc(S(=O)(=O)n2nc(OC(=O)C(C)(C)C)cc2N)cc1`, 17.1% (inactive).
As to `CN(C)CCN(C(=O)C1CCCCC1)c1nc2cc3c(cc2s1)OCO3`, the inhibition is 11.6% (inactive).
With `CCC(C)(C)n1nnnc1C(c1cccs1)N1CCN(c2nc3ccccc3s2)CC1` (stereo unspecified) the figure was 37.8% (inactive); with `O=C1NC(=O)C2C1C(c1ccc([N+](=O)[O-])cc1)=NN2Cc1ccccc1` (stereo unspecified), 46.2% (active).
Consider `COCCNC(=O)C(OC(=O)c1cccs1)c1ccc(F)cc1` (stereo unspecified), for which the inhibition is 10.9% (inactive).
With `N/C(=N\OC(=O)N1c2ccccc2Sc2ccccc21)c1ccc(Br)cc1` the figure was -9.5% (inactive).
Take `CC(=O)N1CCN(CC(=O)Nc2ccc(C)c(F)c2)CC1`: the inhibition is -1.66% (inactive).
Regarding `O=C1CC(N2CCN(c3ccc(F)cc3)CC2)C(=O)N1c1ccccc1` (stereo unspecified), the inhibition is -7.52% (inactive).
On to `CC1CCC2CCCCC2N1C(=O)c1cc([N+](=O)[O-])cc([N+](=O)[O-])c1` (stereo unspecified), for which the inhibition was 40.2% (active).
In the case of `CO/N=C/c1cn(-c2ccc(Cl)cc2)nn1` it was 5.41% (inactive).
In the case of `c1ccc(-c2ccnc3nc(-n4cccc4)nn23)cc1` it was 14.7% (inactive); in that of `COc1ccc(NS(=O)(=O)c2ccc(F)cc2F)cn1`, -5.52% (inactive).
Take `CCCC1CCC(=NNC(=S)NCCc2ccccc2)CC1` (stereo unspecified): the inhibition was -23.1% (inactive).
Regarding `Cc1cccc(NC(=O)CN2CCN(CC(=O)NCC3(N4CCCCC4)CCCCC3)CC2)c1C`, the inhibition is -26% (inactive).
In the case of `O=C(N/N=C/c1c[nH]c2ccccc12)c1cc2ccccc2o1` it was 49.3% (active).
With `COc1ccccc1C(=O)Nc1nc2nc(-c3ccccc3)cc(=O)n2[nH]1` the figure was -9.51% (inactive); with `Cc1cc(C)c(C)c(S(=O)(=O)Nc2ccc(O)cc2)c1C`, 11.4% (inactive); with `Cc1ccc2[nH]c3c(=O)n(CC(=O)NCCc4ccc(Cl)cc4)ncc3c2c1`, -0.819% (inactive).
Consider `CCOc1ccccc1Oc1cn[nH]c1-c1ccc(OC)cc1O`, for which the inhibition was -79.8% (inactive).
In the case of `Cc1ccc(C(=O)O/N=C(\N)c2ccccn2)cc1Cl` it was 28.2% (inactive); in that of `CCOc1cc(-c2cc(-c3ccc(NC(C)=O)cc3)nc(N)c2C#N)ccc1O`, -6.1% (inactive); in that of `CC1=NNC(=O)C1Cc1c(Cl)cccc1Cl` (stereo unspecified), 13.4% (inactive).
As for `COc1ccccc1C(=O)N/C(=C/c1ccco1)C(=O)Nc1ccc(C(=O)O)cc1`, the inhibition was -3.06% (inactive).
Consider `COC(=O)c1c(NC(=O)COc2ccc(Cl)cc2Cl)sc2c1CC(C)(C)NC2(C)C`, for which the inhibition is 41.3% (active).
As for `Oc1ccc(/C=N/N(Cc2ccccc2)c2ccccc2)cc1`, the inhibition was 46% (active).
On to `CCC12CN3CC(CC)(CN(C1)C31C(=O)N(C)c3ccc(C)cc31)C2=O` (stereo unspecified), for which the inhibition was -4.81% (inactive).
With `COC(=O)c1ccc(/C=C2/C(=O)Oc3ccccc32)cc1` the figure was 25.7% (inactive).
In the case of `CC(=O)Cc1nsc(NC(=O)c2ccc(Cl)cc2Cl)n1` it was 45.2% (active); in that of `Cc1ccc(N2C(=O)CC(Sc3ncn[nH]3)C2=O)cc1` (stereo unspecified), 26.4% (inactive); in that of `CSc1ccccc1NC(=O)c1cc(C2CC2)on1`, 7.03% (inactive).
Take `COc1ccccc1N1N=C(c2cccs2)CC1c1ccccc1` (stereo unspecified): the inhibition was 23% (inactive).
In the case of `O=c1c(/C=N/O)coc2ccc(Cl)cc12` it was -3.79% (inactive).
With `O=C(CCc1nc(-c2ccccc2)no1)Nc1cccc(C(=O)NC2CC2)c1` the figure was -6.75% (inactive); with `CC(CC(=O)Nc1ccccc1)n1ccnc1` (stereo unspecified), -0.308% (inactive); with `CC1(C)C(C=C(Cl)Cl)C1C(=O)N(Cc1ccc(Cl)cc1)C1CCS(=O)(=O)C1` (stereo unspecified), 17.4% (inactive).
With `NS(=O)(=O)c1ccc(NC(=S)NC(=O)c2cccc(Br)c2)cc1`, the inhibition is 19.3% (inactive).
Take `CN(C)CCCN(C(=O)c1ccc(S(=O)(=O)N2CCCCCC2)cc1)c1nc2ccc(Br)cc2s1`: the inhibition was 34.5% (inactive).
Take `CCCN1CCn2c3c(c4cc(Br)ccc42)CCCC31` (stereo unspecified): the inhibition is 6.43% (inactive).
Take `Cc1ccccc1-c1nc(C#N)c(NCc2ccco2)o1`: the inhibition was 46.8% (active).
As for `c1ccc(-c2nnc3n2NC(c2ccc4c(c2)OCO4)S3)cc1` (stereo unspecified), the inhibition was 57.8% (active).
Turning to `COc1ccc(C/C(N)=N/OC(=O)c2ccco2)cc1OC`, the inhibition was -7.79% (inactive).
With `O=C(CCCN1C(=O)CCC1=O)Nc1ccc(Cl)c(C(F)(F)F)c1`, the inhibition is -0.757% (inactive).
With `CCc1sc(C(=O)N2CCN(CC(=O)Nc3cccc(F)c3)CC2)cc1C` the figure was 60.2% (active).
`Oc1ccccc1C1=NN(c2ccccc2)C(c2ccccc2)C1` (stereo unspecified): the inhibition is 49% (active).
